Data from PubChem BioAssay AID652065 (The Scripps Research Institute Molecular Screening Center, 2013).
Values joined by “and” are separate entries in the source; they are usually repeats but may differ in a detail not shown here. Identical values can stand only once. The whole screen tested about 4,300 compounds, of which about 3,000 (70%) were called active.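 The calls were made as follows: active = inhibition above a per-plate cutoff, the mean inhibition of sample wells plus 3 SD (cut at about 35% in these data); inactive = the rest.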 The set was probably picked from earlier hits. Not all results are given here. Where a structure was tested more than once in an assay, its records may differ in their call.

assay: small molecules binding CAG repeat RNA – biochemical, fluorescence, confirmation (AID 652065); conditions: r(CAG) RNA repeat, TO-PRO-1 dye displacement fluorescence; at 3 µM; stronger effect = higher value;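 also: loss of TO-PRO-1 fluorescence as compound displaces dye from 1x1 AA loop RNA; 0% = DMSO only wells and 100% = 100 µM mitoxantrone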

SMILES | inhibition
O=C(Nc1nncs1)c1ccccc1NS(=O)(=O)c1cccs1 | 30.2% (inactive)
CCN1C(=O)/C(=C2/Sc3ccccc3N2CCCS(=O)(=O)O)SC1=S | 29.9% (inactive) and 46.4% (active)
O=C(Nc1cccc(Cl)c1)Nc1ccccc1NS(=O)(=O)c1cccs1 | 34.4% (inactive)
CC(=N\NC(=O)c1cc(Br)ccc1O)/C(=N/O)C(=O)Nc1ccccc1 | 12.1% (inactive)
N#Cc1c(-c2ccccc2)cc(-c2ccccc2)nc1SCC(=O)O | 44.6% (active)
NC(c1csc(NC(=O)Nc2cccc(C(F)(F)F)c2)n1)C1CCCCC1 (centres undefined) | 24.4% (inactive)
O=C(NC(=S)Nc1ccccc1C(=O)O)c1ccc(-c2ccc(Br)cc2)o1 | 82.7% (active)
O=C1c2cccc3cccc(c23)C(=O)N1CCCCCc1n[nH]c(=S)o1 | 26.9% (inactive)
CC(C)c1ccc(Nc2nnc(SCC(=O)c3nnc(-c4ccccc4)o3)s2)cc1 | 56.2% (active)
Cc1cc(N2C(=O)C(O)=C(C(=O)c3ccc(C)o3)C2c2ccc(OCc3ccccc3)cc2)no1 (centres undefined) | 64.8% (active)
COc1ccc(C(CNC(=O)c2cccc(S(=O)(=O)Nc3ccccc3Cl)c2)N2CCOCC2)cc1 (centres undefined) | 63.9% (active)
O=C(Nc1cccc(F)c1)c1cc(-c2ccco2)nc2ccccc12 | 4.09% (inactive)
Cc1ccc(S(=O)(=O)Nc2nc3ccccc3s2)cc1[N+](=O)[O-] | 29.7% (inactive)
O=C(Nc1ccc2c(c1)CCC2)c1cccc(S(=O)(=O)Nc2ccccc2Cl)c1 | 40% (active)
O=C(O)c1ccc(NN=CC2=C(N3CCOCC3)/C(=C/c3ccccc3)CC2)cc1 | 70.3% (active)
Cc1cc(/C=C2/C(=N)N3C(=NC2=O)SN=C3S(C)(=O)=O)c(C)n1-c1ccccc1 | 81.7% (active)
NC(c1ccccc1)c1csc(NC(=O)Nc2cccc(C(F)(F)F)c2)n1 (centres undefined) | 59.1% (active)
COc1ccccc1C1C(C#N)=C(N)Oc2c1c(-c1ccccc1)nn2-c1ccccc1 (centres undefined) | 30% (inactive)
O=C1/C(=C/c2ccc(F)cc2)SC(=S)N1NS(=O)(=O)c1ccccc1 | 53.6% (active)
Clc1ccccc1CSc1nnc(-c2ccco2)c(-c2ccco2)n1 | 59.9% (active)
Cc1ccc(Sc2cc(C(=O)c3ccccc3C(=O)O)ccc2[N+](=O)[O-])cc1 | 68.5% (active)
CC(C(=O)Nc1ccc(O)c(C(=O)O)c1)N1C(=O)/C(=C/c2cccs2)SC1=S (centres undefined) | 75.9% (active)
Cn1c2ccccc2c2cc(/C=C(\NC(=O)c3ccccc3)C(=O)NCC(=O)O)ccc21 | 39.8% (active)
Nc1cccc(-c2cc(-c3ccccc3)nc(-c3cccc(N)c3)n2)c1 | 21.8% (inactive)
CCOc1cc(/C=C(\C#N)c2nc(-c3cccs3)c(NC(C)=O)s2)ccc1O | 40.4% (active)
COc1ccc(-c2nc3ccc(Br)cn3c2Cc2ccc(C)cc2)cc1OC | 9.11% (inactive)
NS(=O)(=O)c1ccc(NC2=CC(c3ccc(F)cc3)N(c3ccc(S(N)(=O)=O)cc3)C2=O)cc1 (centres undefined) | 12.6% (inactive)
Cc1ccc([C@@H]2CC=C(C(=O)O)[C@H](c3cccc(Cl)c3)N2S(=O)(=O)c2ccc(C)cc2)cc1 | 80.4% (active)
CCN(CC)C(=O)CSC(Nc1cccc(F)c1)=C(C#N)C#N | 38.4% (active)
